Test [1] is described as follows: NCI Yeast Anticancer Drug Screen. Data for the rad50 strain (AID 155).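 Further: 0% = growth of vehicle-only cultures of the same strain.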 The settings on record: S. cerevisiae rad50 strain growth inhibition, stronger effect = higher value. In outline: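 DNA repair mutant yeast, compound exposure, growth read-out; inhibition is taken relative to vehicle.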
Test [2] is described as follows: NCI Yeast Anticancer Drug Screen. Data for the sgs1 mgt1 strain (AID 161).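 Further: 0% = growth of cultures given vehicle only.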 Particulars: S. cerevisiae sgs1 mgt1 strain, stronger effect = higher value. In outline: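 Growth of a repair-deficient yeast mutant was monitored after compound treatment and expressed as inhibition relative to vehicle-treated cultures.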
Test [3] is described as follows: NCI Yeast Anticancer Drug Screen. Data for the cln2 rad14 strain (AID 165).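 Further: 0% = growth equal to vehicle treated cultures.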 Particulars: S. cerevisiae cln2 rad14 strain, stronger effect = higher value. In outline: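 Yeast carrying cln2 and rad14 alterations (cell cycle control and DNA damage repair) were exposed to compounds. Growth inhibition was measured against vehicle-treated controls.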
Test [4] can be described thus: NCI Yeast Anticancer Drug Screen. Data for the bub3 strain (AID 167). The settings on record: S. cerevisiae bub3 mutant strain, stronger effect = higher value. In outline:
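In this screen, a yeast mutant lacking normal mitotic checkpoint function is challenged with compound. Relative growth versus vehicle gives the inhibition value.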

Test [5] can be described thus: NCI Yeast Anticancer Drug Screen. Data for the mlh1 rad18 strain (AID 175). The settings on record: S. cerevisiae mlh1 rad18 strain growth inhibition, stronger effect = higher value. Put shortly: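 Growth inhibition of the yeast strain was measured after compound exposure and expressed relative to vehicle-treated controls. The strain carries defined defects in DNA damage repair.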

Test [6] can be described thus: NCI Yeast Anticancer Drug Screen. Data for the mec2-1 strain (AID 157). The settings on record: S. cerevisiae mec2-1 strain, stronger effect = higher value. Put shortly:
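mec2-1 yeast strain, carrying an alteration in DNA damage repair or cell cycle control, was exposed to compounds; growth inhibition was measured relative to vehicle-treated controls.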

The mark [7] stands for this setting: at 5.0 µM (retest, dose inferred, filed as 0.5).
Setting [8] is: at 50.0 µM (retest, dose inferred, filed as 5.0).

Several values for one entry are separate records, joined by “and”; a condition that tells them apart may be missing. Equal values may be shown once. The panel holds about 79,000 compounds, 15% with a hit somewhere; the sample as a whole holds those more often. A number with no mark means an inactive call. Activity calls are given as the source filed them. No stated cut-off is given here; in the data, active means growth inhibition above about 70%; inactive means the rest.

Turning to `Cc1ccc2c[c]1[Hg][CH2]COS2(=O)=O`, the growth inhibition in test [1] (setting [7]) is 33%; in test [1] (setting [8]), 98% (active); in test [1] (at 50.0 µM), 94.7% (active); in test [2] (setting [7]), 48%; in test [2] (setting [8]) it was 99% (active); in test [2] (at 50.0 µM), 97.5% (active). For the same molecule, the growth inhibition was 9% in test [3] (setting [7]); 98% (active) in test [3] (setting [8]); 98.7% (active) in test [3] (at 50.0 µM); -2% in test [4] (setting [7]); 99% (active) in test [4] (setting [8]); 99.2% (active) in test [4] (at 50.0 µM). Besides, the figures for the growth inhibition in test [5] (setting [7]), in test [5] (setting [8]) and in test [5] (at 50.0 µM) were 24%, 97% (active) and 98.2% (active), respectively.

For the molecule `CCOC(=O)/C(=C\c1ccc(C(=O)OC)cc1)[Se]c1ccccc1`, the growth inhibition in test [1] (setting [7]) was 13%; in test [1] (setting [8]) it was 54%; in test [1] (at 50.0 µM) it was 74% (active); in test [2] (setting [7]), -3%; in test [2] (setting [8]), 53%; in test [2] (at 50.0 µM), 64.3%. Besides, the growth inhibition in test [3] (setting [7]) was 3%; in test [3] (setting [8]) it was 44%; in test [3] (at 50.0 µM), 51.7%; in test [4] (setting [7]), 18%; in test [4] (setting [8]) it was 53%; in test [4] (at 50.0 µM), 38.4%. For the same molecule, the values for the growth inhibition in test [5] (setting [7]), in test [5] (setting [8]) and in test [5] (at 50.0 µM) were -11%, 64% and 58.8%, respectively.

As to `CCCC[CH2][Pb]([CH2]CCCC)([CH2]CCCC)[O]C(C)=O`, the growth inhibition in test [1] (setting [7]) was 99% (active); in test [1] (setting [8]), 96% (active); in test [1] (at 50.0 µM) it was 99% (active); in test [6] (setting [7]), 99% (active); in test [6] (setting [8]), 98% (active); in test [6] (at 50.0 µM), 99.2% (active). Also, the growth inhibition is 100% (active) in test [2] (setting [7]); 99% (active) in test [2] (setting [8]); 98.8% (active) in test [2] (at 50.0 µM); 99% (active) in test [3] (setting [7]); 95% (active) in test [3] (setting [8]); 98% (active) in test [3] (at 50.0 µM). Also, the growth inhibition is 100% (active) in test [4] (setting [7]); 97% (active) in test [4] (setting [8]); 98% (active) in test [4] (at 50.0 µM); 99% (active) in test [5] (setting [7]); 93% (active) in test [5] (setting [8]); 98.5% (active) in test [5] (at 50.0 µM).

Consider `NC(c1ccccc1)C(O)c1ccccc1` (stereo not drawn), for which the growth inhibition in test [1] (at 50.0 µM) is 2.1% [middle of 4 runs]; in test [6] (at 50.0 µM), 3.2% [middle of 4 runs]; in test [2] (at 50.0 µM) it was 10.7% [middle of 4 runs]; in test [5] (at 50.0 µM), -10.7% [middle of 4 runs].

Consider `ClCc1nc2ccccc2[nH]1`, for which the growth inhibition in test [1] (setting [7]) was 10%; in test [1] (setting [8]), 88% (active); in test [1] (at 50.0 µM), 88.7% (active); in test [6] (setting [7]), 4%; in test [6] (setting [8]) it was 45%; in test [6] (at 50.0 µM), 20.5%. Besides, the growth inhibition in test [2] (setting [7]) was 18%; in test [2] (setting [8]), 83% (active); in test [2] (at 50.0 µM) it was 83.5% (active); in test [3] (setting [7]), -1%; in test [3] (setting [8]), 77% (active); in test [3] (at 50.0 µM) it was 60%. Also, the growth inhibition was 14% in test [5] (setting [7]), 82% (active) in test [5] (setting [8]) and 74.7% (active) in test [5] (at 50.0 µM).

With `CCCCN(C)CC(C(C)=O)C(c1ccccc1)c1c(O)c2ccccc2oc1=O` (stereo not drawn), the growth inhibition in test [1] (setting [7]) was 32%; in test [1] (setting [8]) it was 32%; in test [1] (at 50.0 µM), 80.4% (active); in test [6] (setting [7]) it was 18%; in test [6] (setting [8]), 18%; in test [6] (at 50.0 µM), 78.4% (active). Besides, the growth inhibition was 11% in test [2] (setting [7]); 11% in test [2] (setting [8]); 82.3% (active) in test [2] (at 50.0 µM); 15% in test [4] (setting [7]); 15% in test [4] (setting [8]); 81.5% (active) in test [4] (at 50.0 µM). The growth inhibition was 22% in test [5] (setting [7]), 22% in test [5] (setting [8]) and 85.8% (active) in test [5] (at 50.0 µM).

As for `NNc1n[nH]c(=S)n1N`, the growth inhibition in test [1] (at 50.0 µM) is 7.2% and 1.8% and 15.1%; in test [6] (at 50.0 µM), -5.4% and 0.5% and -6.15%; in test [2] (at 50.0 µM), 9.8% and -4.35% and 4.1%; in test [4] (at 50.0 µM), 9.3% and 17% and 0.45%; in test [5] (at 50.0 µM), 17.6% and -1.5% and -1.65%.

Regarding `CCCCCC(O)C1C(=O)OC(C)C(O)/C=C/C=C/C=C/C=C/C=C(\C)C(O)C(O)C(O)CC(O)CC(O)CC(O)CC(O)CC1O` (stereo not drawn), the growth inhibition in test [1] (at 50.0 µM) is -5.85% and -8.05% and -2.3%; in test [6] (at 50.0 µM), -36.5% and -20% and -0.45%; in test [2] (at 50.0 µM), -2.25% and -8.45% and -33%; in test [3] (at 50.0 µM), -14.2% and -5% and -4.05%; in test [4] (at 50.0 µM), -2.15% and 4.5% and 11%; in test [5] (at 50.0 µM) it was 17.9% and -47.9% and 0.55%.

In the case of `COc1cc(N(CCCl)CCCl)ccc1C=Nc1cccc(Cl)c1`, the growth inhibition is 5% in test [1] (setting [7]); 45% in test [1] (setting [8]); 84% (active) in test [1] (at 50.0 µM); -6% in test [6] (setting [7]); 51% in test [6] (setting [8]); 62.6% in test [6] (at 50.0 µM). In addition, the growth inhibition in test [2] (setting [7]) is 1%; in test [2] (setting [8]), 7%; in test [2] (at 50.0 µM) it was 94% (active); in test [4] (setting [7]) it was 0%; in test [4] (setting [8]), 14%; in test [4] (at 50.0 µM), 87% (active). The growth inhibition was 17% in test [5] (setting [7]), 87% (active) in test [5] (setting [8]) and 94.2% (active) in test [5] (at 50.0 µM).

Regarding `COc1cc2c(cc1OC)C13CCN4CC5=CCOC6CC(=O)N2C1C6C5CC43` (stereo not drawn) (tested in a mixture with another compound), the growth inhibition in test [1] (setting [7]) was -6%; in test [1] (setting [8]) it was -24%; in test [1] (at 50.0 µM) it was 7.15% [middle of 6 runs]; in test [6] (setting [7]), -2%; in test [6] (setting [8]), 1%; in test [2] (setting [7]), -13%. Moreover, the growth inhibition was -8% in test [2] (setting [8]); -3% in test [3] (setting [7]); 2% in test [3] (setting [8]); 0% in test [4] (setting [7]); -2% in test [4] (setting [8]); -1.4% [middle of 6 runs] in test [4] (at 50.0 µM). The growth inhibition in test [5] (setting [7]) was -2%; in test [5] (setting [8]) it was -4%.

For `O=S(=O)(O)O`, the growth inhibition in test [5] (at 50.0 µM) is -10.7% and 13.2% and -10.6%.

As for `COc1cc(C=Nc2ccc(-c3csc(COc4ccccc4)n3)cc2)ccc1N(CCCl)CCCl`, the growth inhibition in test [1] (setting [7]) is 12%; in test [1] (setting [8]), 88% (active); in test [1] (at 50.0 µM) it was 89.7% (active); in test [6] (setting [7]), 11%; in test [6] (setting [8]) it was 92% (active); in test [6] (at 50.0 µM), 88.1% (active). The growth inhibition in test [2] (setting [7]) is 8%; in test [2] (setting [8]), 93% (active); in test [2] (at 50.0 µM), 86.2% (active); in test [4] (setting [7]), 17%; in test [4] (setting [8]) it was 88% (active); in test [4] (at 50.0 µM), 86% (active). The growth inhibition was 77% (active) in test [5] (setting [7]), 92% (active) in test [5] (setting [8]) and 90.6% (active) in test [5] (at 50.0 µM).

For `CC(NCCN(C)C)C1CC2CCCCN2C1` (stereo not drawn), the growth inhibition is -8% in test [1] (setting [7]); -30% in test [1] (setting [8]); 3.55% in test [1] (at 50.0 µM); -8% in test [6] (setting [7]); -14% in test [6] (setting [8]); 11.9% in test [6] (at 50.0 µM). Moreover, the growth inhibition in test [2] (setting [7]) is -13%; in test [2] (setting [8]), -28%; in test [2] (at 50.0 µM), 15.7%; in test [4] (setting [7]) it was 3%; in test [4] (setting [8]), 1%; in test [4] (at 50.0 µM) it was 0.8%. Also, the growth inhibition in test [5] (setting [7]) is -3%; in test [5] (setting [8]) it was 19%; in test [5] (at 50.0 µM), 33%.
